Compounds with a hit are over-represented: about 15% of the library has one in this group of screens.
DT40 TDP1 CPT = growth inhibition of DT40 Tdp1-/-;hTDP1 cells with camptothecin (screen for TDP1 inhibitors) | Potency, µM (doses to about 46.2 µM), hits mostly inhibitors | chicken DT40 Tdp1-/-;hTDP1 cells + 20 nM CPT, ATP luminescence, 48 h | 12% of 420,000 active; further: nearly all actives have a fitted effect of over 55% in size
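Chicken DT40 Tdp1-/- cells stably complemented with human TDP1 were seeded at 400 cells/well in medium containing 20 nM camptothecin, exposed to pin-transferred compounds, and grown at 37 °C for at least 48 hr. Viability was read as ATP luminescence.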
12-LOX inh = blocks human arachidonate 12S-lipoxygenase; 1.1% of 580,000 active; P18054; Potency, µM (highest dose often 108 µM), hits mostly inhibitors; AID 1671190; purified 12hLO, xylenol orange hydroperoxide absorbance
Target sequence (P18054 whole entry, looked up): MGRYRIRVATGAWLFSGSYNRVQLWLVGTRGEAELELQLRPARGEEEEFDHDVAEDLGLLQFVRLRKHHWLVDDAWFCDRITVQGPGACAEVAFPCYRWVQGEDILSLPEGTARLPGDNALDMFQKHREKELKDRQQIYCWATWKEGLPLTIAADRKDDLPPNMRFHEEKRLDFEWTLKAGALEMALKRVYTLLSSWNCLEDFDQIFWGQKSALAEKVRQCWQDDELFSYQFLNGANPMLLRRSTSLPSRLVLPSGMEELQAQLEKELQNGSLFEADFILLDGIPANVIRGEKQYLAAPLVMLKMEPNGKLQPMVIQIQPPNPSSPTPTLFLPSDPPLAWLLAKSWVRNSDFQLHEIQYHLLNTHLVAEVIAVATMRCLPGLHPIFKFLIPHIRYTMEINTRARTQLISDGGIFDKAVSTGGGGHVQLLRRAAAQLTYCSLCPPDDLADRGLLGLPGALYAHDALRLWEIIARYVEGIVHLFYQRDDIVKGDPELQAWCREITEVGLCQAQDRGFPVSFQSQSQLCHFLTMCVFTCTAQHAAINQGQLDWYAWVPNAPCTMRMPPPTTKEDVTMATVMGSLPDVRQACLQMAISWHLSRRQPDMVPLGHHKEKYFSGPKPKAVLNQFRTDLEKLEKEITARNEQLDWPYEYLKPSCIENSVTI
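Purified human 12hLO (150 nM final) in 25 mM Hepes, 0.01% Triton X-100, pH 7.0 was preincubated 15 min at room temperature with compound. Then 40 uM arachidonic acid was added, 30 min. Hydroperoxide was read by Fe-XO absorbance ratio 573/405 nm.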
TDP1 cell noCPT = qHTS for Inhibitors of human tyrosyl-DNA phosphodiesterase 1 (TDP1): qHTS in cells in absence of CPT | DT40 Tdp1-/- hTDP1 cells, no CPT, ATP luminescence, 48 h | Potency, µM (series often up to 46.2 µM), actives largely listed as inhibitors | 15% of 420,000 active; further: nearly all actives have a fitted effect of over 55% in size
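Chicken DT40 Tdp1-/- cells stably complemented with human TDP1 were seeded at 400 cells/well with DMSO in place of 20 nM camptothecin. After compound pinning, cells grew at least 48 hr at 37 °C; viability read by CellTiter-Glo luminescence.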
ELG1 DNA repair = blocks ELG1-dependent DNA repair in HEK293T cells | HEK293T ELG1-luciferase reporter, luminescence, 16 h; DNA damage induced by 5-fluorouridine | Potency, µM (series often up to 46.1 µM), usual class: inhibitors | 2.3% of 330,000 active | AID 504467; further: nearly all actives have a fitted effect of over 55% in size
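In this reporter screen, reduction of luminescence relative to DMSO vehicle indicated activity. Compounds and 5-fluorouridine were added together to 2,000 cells per well, incubated for 16 hr at 37 °C, then developed with ONE-Glo.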
VP16 counter = counter-screen for ROR gamma inhibitors: Gal4-VP16 reporter | Drosophila S2 Gal4-VP16 UAS-luciferase, luminescence, 20 h | Potency, µM (highest dose often 53.6 µM), usual class: inhibitors | 3.5% of 310,000 active | AID 2546;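 further: Gal4-VP16 expression switched on by copper sulfate through the metallothionein promoter; nearly all actives have a fitted effect of over 50% in size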
RORgamma inh = ROR gamma (mouse) transcription inhibition; Potency, µM (highest dose often 53.6 µM), most hits filed as inhibitors; 5.4% of 310,000 active; Drosophila S2 Gal4-RORgamma UAS-luciferase reporter, 20 h; AID 2551; P51450; further: nearly all actives have a fitted effect of over 60% in size
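Drosophila Schneider cells stably carrying a metallothionein-driven Gal4 DBD–ROR gamma fusion and a UAS-Photinus luciferase reporter were exposed to compound for 1 hr, then induced with copper sulfate (700 uM final) for 20 hr at ambient temperature before luminescence reading.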
Numbers stand for hits; - = inactive; ? = inconclusive; . = no result shown; [ ] = dose if it differs, or a comment. The call rests on the fitted dose curve; in most records, active means well fitted curve in the direction sought with a large enough effect; inconclusive means small, poorly fitted or top-dose-only effect, or another doubt; inactive means no such curve, though single readings can be large; an effect the other way counts as inactive or inconclusive.

SMILES	DT40 TDP1 CPT	12-LOX inh	TDP1 cell noCPT	ELG1 DNA repair	VP16 counter	RORgamma inh
CCc1ccc(NC(=O)C2CCN(S(=O)(=O)c3c(C)noc3/C=C/N(C)C)CC2)cc1	?	?	9.2µM	-	-	-
CCc1cc(-c2n[nH]c(C)c2-c2nc3ccccc3n2C)c(O)cc1O	?	-	18µM	?	-	-
CCOC(=O)c1nc(Nc2ccccc2)c2ccccc2n1	?	-	?	?	-	-
CSCCC(NC(=O)COc1ccccc1)C(=O)OCC(=O)c1ccccc1 (configuration not stated)	-	-	-	-	.	.
CC(=O)Nc1cc(-c2cccc(C(=O)NCCO)c2)cn2c(-c3ccc(F)cc3)cnc12	15µM	-	21µM	.	.	.
Cc1ccc(S(=O)(=O)N2CCN(CC(=O)NC(C)(C)C)CC2)cc1C	.	-	.	.	.	.
N#Cc1ccccc1S(=O)(=O)NC(=O)[C@H]1O[C@@H](n2cnc3c(N)ncnc32)[C@H](O)[C@@H]1O	?	-	13µM	.	.	.
O=C(Nc1cccc2cccnc12)c1ccc(OC2CCCC2)cc1	.	-	.	.	.	.
Cc1cnc(NC(=O)CSc2ccccc2)s1	?	-	-	?	?	?
COc1ccc(/C(C)=N/NC(=S)Nc2cc(C)ccc2C)cc1	23µM	45µM	23µM	-	11µM	2.8µM
O=C(Nc1ccc(N2CCCC2)cc1)c1cc([N+](=O)[O-])ccc1N1CCOCC1	?	-	23µM	?	-	?
Fc1cc(F)cc(-c2noc3ncnc(NCc4ccccc4)c23)c1	.	-	.	.	.	.
CC1CCCC(C)N1C(=O)COC(=O)c1ccc2c(c1)OCO2 (configuration not stated)	-	-	29µM	?	-	?
CCc1ccccc1CN1CCCC2(Cc3ccccc3CNC2=O)C1 (configuration not stated)	.	-[6.33 µM]	.	.	.	.
NC(=O)C1(NC(=O)c2ccc(S(=O)(=O)N3CCCC(O)C3)cc2)CCCC1 (configuration not stated)	.	-	.	.	.	.
CN(C)CCNC(=O)c1onc(CSc2ccc(F)c(F)c2)c1C(=O)NCCN(C)C	-	-	16µM	?	-	-
O=C(COc1ccccc1)OC(C(=O)c1ccccc1)c1ccccc1 (configuration not stated)	-	-	-	-	-	11µM
O=C(Nc1ccc(Cl)c(C(F)(F)F)c1)[C@@H]1CC=C[C@@H]2CCN(C3CC3)C(=O)[C@@H]21	?	-	?	.	.	.
C[C@@H]1CC=C[C@@H]2[C@H]1C(=O)N(Cc1ccccc1)[C@H]2c1cccc(C#Cc2ccccc2)c1	29µM	?	10µM	-	-	-
Cc1ccc(NS(=O)(=O)c2ccc(NC(=O)C(C)Sc3ccc(Cl)cc3)cc2)c(C)c1 (configuration not stated)	?	?	-	20.6µM	?	?
Cc1nc(NC2=NCN(CCCN3CCOCC3)CN2)nc2c(C)cccc12	?	.	16µM	-	-	-
CS(=O)(=O)c1cccc(NC(=O)CSc2nc(C3CC3)n(-c3ccccc3)n2)c1	.	-	.	.	.	.
CCn1ccc(C(=O)NC2=NCCS2)n1	-	-	?	?	-	-
FC(F)(F)c1ccc(Cl)c(N/N=C/c2cccc(OCc3ccccc3)c2)c1	.	7.1µM	.	.	.	.
CCC(C)C(=O)Nc1ccc(-c2nc3ccccc3o2)cc1 (configuration not stated)	.	-	.	.	.	.
SMILES	DT40 TDP1 CPT	12-LOX inh	TDP1 cell noCPT	ELG1 DNA repair	VP16 counter	RORgamma inh
CN(C)CCOc1ccccc1Cc1ccccc1	?	-	?	-	-	-
COc1ccccc1OCC(=O)N(Cc1ccc(Cl)cc1)CC1CCCO1 (configuration not stated)	?	-	?	.	.	.
CC(C)Cn1c(N)c(C(=O)COC(=O)c2ccccc2F)c(=O)n(C)c1=O	?	-	?	?	-	-
Cc1ccc(S(=O)(=O)N2CCCCC2C(=O)Nc2nncs2)cc1 (configuration not stated)	-	-	-	-	-	-
NC(=O)Cc1c[nH]c2ncc(-c3cccc(C(F)(F)F)c3)cc12	.	-	.	.	.	.
CCOc1ccc(CCN2C(=O)CCC2(C)C(=O)NCc2ccc(C)cc2)cc1 (configuration not stated)	.	-	.	.	.	.
CC1=NN(C(N)=S)C(=O)C1N=Nc1ccc([N+](=O)[O-])cc1 (configuration not stated)	-	.	?	?	1.26µM	0.159µM
COC(=O)C1=C(C)NC(=O)NC1c1ccc(C(=O)OC)cc1 (configuration not stated)	.	-	.	.	.	.
Cc1c(NC(=O)c2ccc(C(C)(C)C)cc2)cccc1[N+](=O)[O-]	16.4µM	-	20.6µM	-	?	?
CCOC(=O)c1sc2nc(CC(=O)OC)nc(NCC(=O)OC)c2c1C	-	-	-	?	-	-
O=C(CCc1c[nH]c2ccccc12)N1CCN(c2ccc(O)cc2)CC1	5.2µM	?	7.3µM	-	-	-
COC(=O)c1ccc(CN2C(=O)[C@@H]3C[C@@H](O)CN3C3(CN(Cc4cccc(OC)c4)C3)C2=O)cc1	.	-	.	.	.	.
O=S1(=O)c2ccccc2OC(COCc2ccccc2)CN1C1CC1 (configuration not stated)	18.4µM	-	18.4µM	-	.	.
O=C(O)c1cc(N/N=C/c2ccc(-c3ccc(F)cc3)o2)ccc1Cl	-	?	-	?	-	-
Fc1ccc(-c2cc(-c3ccccc3)nc(-n3cccn3)n2)cc1	?	-	?	?	?	1µM
COc1ccc(-c2cc(OC(=O)c3ccc(F)cc3)c3c(C)oc(C)c3c(=O)c2)cc1OC	18µM	?	?	.	.	.
c1ccc(-c2nccc(-c3ccco3)n2)nc1	?	-	?	?	-	13µM
COC(=O)c1c(C)oc2c1cc(NS(=O)(=O)c1ccc(C)cc1)c1ccccc12	.	-	.	.	.	.
O=C(c1ccco1)N1CCN(C(=O)C2CCCN(c3nnc(N4CCCC4=O)s3)C2)CC1 (configuration not stated)	.	-	.	.	.	.
Brc1ccc(-c2ccc(/C=N/Nc3nc(N4CCOCC4)nc(N4CCOCC4)n3)o2)cc1	?	-	10µM	5.8µM	-	-
COc1cc(-c2noc(-c3ccc(NC4CCCCC4)c([N+](=O)[O-])c3)n2)cc(OC)c1OC	-	-	-	.	.	.
COc1ccc(C(=O)Nc2ccc(-c3noc([C@@H]4CCCN4Cc4cnc5ccccc5c4)n3)cn2)cc1	.	-	.	.	.	.
O=C1C2C3C=CC(C3=C(c3ccccc3)c3ccccc3)C2C(=O)N1Cc1ccccc1 (configuration not stated)	?	-	18µM	-	-	-
CC(C)CCN1CCCC2(C1)C(=NC1CCCCC1)NC(=O)N2c1cc(F)cc(F)c1 (configuration not stated)	.	-[6.33 µM]	.	.	.	.
Cc1ccc(C(=O)NN=C(C(C)C)C(C)C)cc1C	.	-	.	.	.	.
O=C1C(NS(=O)(=O)c2cccs2)=C(N2CCN(Cc3ccccc3)CC2)C(=O)c2ccccc21	?	-	16µM	23µM	-	-
Cn1cc(CNCc2cn(C)nc2-c2ccc(C3CCCCC3)cc2)cn1	?	-	18µM	-	?	-
CN(C)CCCNC(=O)C[C@H]1C[C@H](C(=O)N2CCOCC2)[C@@]2(CCC3CCCC3)c3[nH]c4cc(CCC(=O)N(C)C)ccc4c3CCN2C1=O	-	-	-	-	.	.
CC(C)c1ccc(S(=O)(=O)N2CCN(C(C)C(=O)N3CCCC3)CC2)cc1 (configuration not stated)	-	-	-	-	.	.
CC1(C)CC(=O)c2sc(NC(=O)CCS(=O)(=O)c3ccccc3)nc2C1	3.3µM	-	5.8µM	?	5.6µM	?
